{"source": "PubChem BioAssay (Tox21)", "note": "Values joined by “and” are separate entries in the source; they are usually repeats but may differ in a detail not shown here. Equal values may be shown once. Inconclusive results are not listed. Where a call stands in place of a potency, no number is given. Unmarked numbers belong to inactive results. Active and inactive are the calls of the source. Calls follow the shape of the dose curve; as a rule, active = well fitted activation curve with a large enough effect in the repeat runs; inconclusive = weak or mixed curves; inactive = flat fitted curve, though single readings scatter. Potency is read from the fitted curve at half-maximal effect."}
{"assay": "A CellTox Green Cytotoxicity Assay to monitor cytotoxicity in HEK293 cells - 8 hour (AID 1224884); also: nearly all actives have a fitted effect of over 35% in size", "details": "CellTox Green fluorescence; series mostly up to 76.8 µM", "from_the_text": "National Center for Advancing Translational Sciences [NCATS]\nNIH Chemical Genomics Center [NCGC]\nU.S. Environmental Protection Agency [EPA]\nNational Institutes of Environmental Health Sciences [NIEHS]\nNational Toxicology Program [NTP]\nCell-based models are critical for drug discovery. Determining the natural cytotoxic effects resulting from test compounds is an essential research activity. A CellTox Green Cytotoxicity Assay to monitor cytotoxicity in real time of continues cell culture during 40 hours of the compound treatment was used to screen Tox21 10K library compounds in Hek293 cells. CellTox Green Cytotoxicity Assay is a nonlytic, homogeneous, biofluorescent method to measure cytotoxicity in cell culture after experimental manipulation. The assay system uses a proprietary asymmetric cyanine dye that is excluded from viable cells but preferentially stains the dead cell's DNA. […] Viable cells produce no appreciable increases in fluorescence. Therefore, the fluorescence signal produced by the binding interaction with dead cell DNA is proportional to cytotoxicity.\nThe mixture of Hek293 cell suspension and reagents were dispensed at 600cells/6 ul/well in 1536-well tissue culture treated black solid bottom plates using a Multidrop dispenser. After the assay plates were incubated at a 37 C/5% CO2 incubator for 5 hours, 23 nL of compounds dissolved in DMSO, positive and negative controls was transferred to the assay plate by a pintool work station. The plates were incubated at 37 C for 40 hours. The fluorescence intensity were measured at 0h, 8h, 16h, 24h, 32h and 40h time points using ViewLux plate reader during compound treatment."}
{"smiles": "CCC(=O)C(=O)CC", "Potency": "inactive"}
{"smiles": "CCC(C)[O-].CCC(C)[O-].CCOC(=O)/C=C(/C)[O-].[Al+3]", "Potency": "inactive"}
{"smiles": "CCCCNS(=O)(=O)c1ccc(C)cc1", "Potency": "inactive"}
{"smiles": "CN(C)c1ccc(C(=C2C=CC(=[N+](C)C)C=C2)c2ccc(N(C)C)cc2)cc1", "Potency": "inactive"}
{"smiles": "COc1cccc(OC)c1C(=O)O", "Potency": "inactive"}
{"smiles": "CCCCCCCCCCC[C@@H](C[C@@H]1OC(=O)[C@H]1CCCCCC)OC(=O)[C@H](CC(C)C)NC=O", "Potency": "inactive"}
{"smiles": "COc1cc(/C=C/c2ccccc2)oc(=O)c1", "Potency": "inactive"}
{"smiles": "NC[C@H]1O[C@H](O[C@H]2[C@H](O[C@@H]3O[C@H](CO)[C@@H](O)[C@H]3O)C(O)[C@H](N)C[C@@H]2N)[C@H](N)[C@@H](O)[C@@H]1O", "note": "(stereo not given in full)", "cytotoxicity increase": "-4.48% [at 6.97 µM]"}
{"smiles": "O=C1CCc2ccc(OCCCCN3CCN(c4cccc(Cl)c4Cl)CC3)cc2N1", "Potency": "inactive"}
{"smiles": "c1cnccn1", "Potency": "inactive"}
{"smiles": "c1ccc(C(O[C@@H]2CCCN(CCc3ccc4c(c3)OCO4)C2)c2ccccc2)cc1", "Potency": "inactive"}
{"smiles": "C=CC(=O)Nc1cc2c(Nc3ccc(F)c(Cl)c3)ncnc2cc1OCCCN1CCOCC1", "Potency": "inactive"}
{"smiles": "C[C@@H](O)[C@H](N)C(=O)O", "cytotoxicity increase": "-5.26% [at 15.8 µM]"}
{"smiles": "O=S(=O)(O)c1ccc(Nc2nc(Nc3ccc(/C=C/c4ccc(Nc5nc(Nc6ccc(S(=O)(=O)O)cc6)nc(N(CCO)CCO)n5)cc4S(=O)(=O)O)c(S(=O)(=O)O)c3)nc(N(CCO)CCO)n2)cc1", "Potency": "inactive"}
{"smiles": "C=CC(C)(CCC=C(C)C)OC=O", "note": "(stereo not given)", "Potency": "inactive"}
{"smiles": "CCCCCCCC/C=C\\CCCCCCCCN", "Potency": "23.9 µM (active)"}
{"smiles": "Cc1cc(C(C#N)c2ccc(Cl)cc2)c(Cl)cc1NC(=O)c1cc(I)cc(I)c1O", "note": "(stereo not given)", "Potency": "inactive"}
{"smiles": "CCCCCC(C)OC(=O)COc1ccc(Cl)c2cccnc12", "note": "(stereo not given)", "Potency": "inactive"}
{"smiles": "Cc1c(F)c(N2CCNC(C)C2)cc2c1c(=O)c(C(=O)O)cn2C1CC1", "note": "(stereo not given)", "Potency": "inactive"}
{"smiles": "COC(=O)C1=C(C)NC(C)=C(C(=O)OCCN2CCN(C(c3ccccc3)c3ccccc3)CC2)C1c1cccc([N+](=O)[O-])c1", "note": "(stereo not given)", "Potency": "inactive"}
{"smiles": "COC1=C(OC)C(=O)C(CCCCCCCCCCO)=C(C)C1=O", "Potency": "inactive"}
{"smiles": "O=S(=O)(O)c1ccc(N=Nc2c(O)ccc3ccccc23)cc1", "Potency": "inactive"}
{"smiles": "Cc1cccc(C)c1NC(=O)c1ccc(N)cc1", "Potency": "inactive"}
{"smiles": "O=C(O)c1cc(-c2ccc(F)cc2F)ccc1O", "Potency": "inactive"}
{"smiles": "COc1ccc(-c2coc3cc(O)ccc3c2=O)cc1", "Potency": "inactive"}
{"smiles": "O=c1[nH]c(=O)n([C@H]2C[C@H](O)[C@@H](CO)O2)cc1F", "Potency": "inactive"}
{"smiles": "CC(C)NC[C@@H](O)COc1ccc(CC(N)=O)cc1", "Potency": "inactive"}
{"smiles": "C#Cc1ccc(-c2ccccc2F)cc1", "Potency": "inactive"}
{"smiles": "CCCCCCOC(=O)C(C)CC", "note": "(stereo not given)", "Potency": "inactive"}
{"smiles": "CCCCC/C=C\\C/C=C\\CCCCCCCC(=O)O", "Potency": "inactive"}
{"smiles": "CCCNCCC", "Potency": "inactive"}
{"smiles": "COc1ccc(NC(=O)CC(C)=O)cc1", "Potency": "inactive"}
{"smiles": "Cc1ccc(O)c(N)c1", "Potency": "inactive"}
{"smiles": "COc1cc(S(=O)(=O)O)c(C)cc1N=Nc1c(O)ccc2cc(S(=O)(=O)O)ccc12", "Potency": "inactive"}
{"smiles": "CCCCCCCCCCCCCC[N+](C)(C)C", "Potency": "47.3 µM (active) and 43.6 µM (active)"}
{"smiles": "CCCCCCCCCCCCCCCC[N+](C)(C)CC", "Potency": "55.1 µM (active) and 23.9 µM (active)"}
{"smiles": "CC[C@H](C)COC(=O)/C=C/c1ccc(N=Cc2ccc(OC)cc2)cc1", "Potency": "inactive"}
{"smiles": "O=C(O)CCN(C1(C(=O)NO)CCCC1)S(=O)(=O)c1ccc(Oc2ccc(F)cc2)cc1", "Potency": "inactive"}
{"smiles": "[Cl][Pt-2]([Cl])([Cl])[Cl]", "Potency": "inactive"}
{"smiles": "COc1c(C)c2c(c(O)c1C/C=C(\\C)CCC(=O)OCCN1CCOCC1)C(=O)OC2", "Potency": "inactive"}
